# Measurements from PubChem BioAssay (NCI).
# This is part of a sample that, as a whole, favours compounds with a hit. Of some 79,000 tested, about 15% had one in any assay. A number with no mark means an inactive call. Active and inactive are the calls of the source. Cut-off read from the data, not from the text of the source: active = growth inhibition above about 70%; inactive = the rest.
# Tests used:
# [1] = NCI Yeast Anticancer Drug Screen. Data for the rad52 strain (AID 147);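 note: 0% = growth of vehicle-treated control cultures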; settings: S. cerevisiae rad52 mutant growth inhibition, hits give high values
# Outline: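 Genetically altered yeast (DNA damage repair defect) treated with compound; inhibition calculated relative to vehicle.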
# [2] = NCI Yeast Anticancer Drug Screen. Data for the wt1 strain (AID 149);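 note: 0% = growth of vehicle-treated wt1 cultures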; settings: S. cerevisiae wt1 strain (SPY 50644) growth inhibition, hits give high values
# Outline: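 Compounds are added to wt1 yeast cultures. Growth is then measured. Inhibition is expressed relative to vehicle-treated controls.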
# [3] = NCI Yeast Anticancer Drug Screen. Data for the rad50EPP+ strain (AID 151);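 note: 0% = growth of vehicle-treated control cultures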; settings: S. cerevisiae rad50 mutant strain, hits give high values
# Outline: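 Strain rad50EPP+; compound exposure; % growth inhibition vs vehicle.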
# [4] = NCI Yeast Anticancer Drug Screen. Data for the mgt1 strain (AID 153); settings: S. cerevisiae mgt1 mutant growth inhibition, hits give high values
# Outline: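 Read-out: yeast growth inhibition vs vehicle control. Strain mgt1, drawn from a panel altered in DNA damage repair or cell cycle control.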
# [5] = NCI Yeast Anticancer Drug Screen. Data for the rad50 strain (AID 155);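 note: 0% = growth of vehicle-only cultures of the same strain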; settings: S. cerevisiae rad50 strain growth inhibition, hits give high values
# Outline: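 Inhibition values express reduced yeast growth in compound-treated cultures relative to vehicle-treated controls.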
# [6] = NCI Yeast Anticancer Drug Screen. Data for the mec2-1 strain (AID 157); settings: S. cerevisiae mec2-1 strain, hits give high values
# Outline: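 Cells of the genetically defined mec2-1 yeast strain are incubated with test compound. Inhibition of growth is calculated against vehicle-treated controls.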
# [7] = NCI Yeast Anticancer Drug Screen. Data for the rad14 strain (AID 159);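 note: 0% = growth of vehicle-treated control cultures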; settings: S. cerevisiae rad14 strain growth inhibition, hits give high values
# Outline: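 A mutant yeast strain defective in DNA damage repair is treated with compound; inhibition of its growth is scored against untreated, vehicle-exposed cultures.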
# [8] = NCI Yeast Anticancer Drug Screen. Data for the sgs1 mgt1 strain (AID 161);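 note: 0% = growth of cultures given vehicle only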; settings: S. cerevisiae sgs1 mgt1 strain, hits give high values
# Outline: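 Genetically altered yeast, compound exposure, growth inhibition relative to vehicle.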
# [9] = NCI Yeast Anticancer Drug Screen. Data for the CLN2oe strain (AID 163);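 note: 0% = growth of vehicle-only control cultures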; settings: S. cerevisiae CLN2oe strain, hits give high values
# Outline: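 Strain altered in cell-cycle control, incubated with compound; growth compared to solvent-treated controls.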
# [10] = NCI Yeast Anticancer Drug Screen. Data for the cln2 rad14 strain (AID 165);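 note: 0% = growth equal to vehicle treated cultures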; settings: S. cerevisiae cln2 rad14 strain, hits give high values
# Outline: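 The screen exposed genetically defined yeast (cln2 rad14) to test compounds and scored growth inhibition relative to vehicle-treated controls.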
# [11] = NCI Yeast Anticancer Drug Screen. Data for the bub3 strain (AID 167); settings: S. cerevisiae bub3 mutant strain, hits give high values
# Outline: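 Steps: expose the mutant yeast strain to compound; grow alongside vehicle-treated cultures; measure growth; express inhibition against the vehicle cultures.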
# [12] = NCI Yeast Anticancer Drug Screen. Data for the wt2 strain (AID 169);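 note: 0% = growth of vehicle-treated yeast cultures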; settings: S. cerevisiae wt2 strain growth inhibition, hits give high values
# Outline: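 Steps: yeast strain treated with compound; growth recorded; inhibition calculated relative to cultures given vehicle alone.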
# [13] = NCI Yeast Anticancer Drug Screen. Data for the mlh1 strain (AID 171);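 note: 0% = growth of vehicle-treated control cultures of the same strain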; settings: S. cerevisiae mlh1 strain growth inhibition, hits give high values
# Outline: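 Yeast screen: mutant strain plus compound, growth scored against vehicle control wells.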
# [14] = NCI Yeast Anticancer Drug Screen. Data for the sgs1 strain (AID 173);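 note: 0% = growth of vehicle-only control cultures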; settings: S. cerevisiae sgs1 mutant, hits give high values
# Outline: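 Inhibition of yeast growth served as the measure. The mutant strain was treated with each compound, and growth was normalised to cultures receiving vehicle alone.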
# [15] = NCI Yeast Anticancer Drug Screen. Data for the mlh1 rad18 strain (AID 175); settings: S. cerevisiae mlh1 rad18 strain growth inhibition, hits give high values
# Outline: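 Compound-treated yeast growth, normalised to vehicle controls. Strain bears defined DNA repair mutations.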
# [16] = NCI Yeast Anticancer Drug Screen. Data for the rad18 strain (AID 177); settings: S. cerevisiae rad18 mutant growth inhibition, hits give high values
# Outline: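 Inhibition values reflect reduced yeast growth compared with vehicle-treated controls, using a strain engineered with a DNA damage repair defect.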
# [17] = at 5.0 µM (retest, dose inferred, filed as 0.5)
# [18] = at 50.0 µM (retest, dose inferred, filed as 5.0)
smiles,measurement,setting,value
O=C(/C=C(/c1ccccc1)N1CCCCC1)c1ccccc1,growth inhibition,[1]; at 1.2 µM,0%
same,growth inhibition,[1]; at 3.7 µM,3%
same,growth inhibition,[1]; at 11.0 µM,5%
same,growth inhibition,[1]; at 33.0 µM,13%
same,growth inhibition,[1]; at 100.0 µM,98% (active)
same,growth inhibition,[2]; at 1.2 µM,-1%
same,growth inhibition,[2]; at 3.7 µM,4%
same,growth inhibition,[2]; at 11.0 µM,1%
same,growth inhibition,[2]; at 33.0 µM,9%
same,growth inhibition,[2]; at 100.0 µM,94% (active)
same,growth inhibition,[3]; at 1.2 µM,3%
same,growth inhibition,[3]; at 3.7 µM,16%
same,growth inhibition,[3]; at 11.0 µM,42%
same,growth inhibition,[3]; at 33.0 µM,43%
same,growth inhibition,[3]; at 100.0 µM,31%
same,growth inhibition,[4]; at 1.2 µM,-3%
same,growth inhibition,[4]; at 3.7 µM,-2%
same,growth inhibition,[4]; at 11.0 µM,0%
same,growth inhibition,[4]; at 33.0 µM,10%
same,growth inhibition,[4]; at 100.0 µM,87% (active)
same,growth inhibition,[5]; at 1.2 µM,-1%
same,growth inhibition,[5]; at 3.7 µM,-1%
same,growth inhibition,[5]; [17],0%
same,growth inhibition,[5]; at 11.0 µM,5%
same,growth inhibition,[5]; at 33.0 µM,11%
same,growth inhibition,[5]; [18],92% (active)
same,growth inhibition,[5]; at 50.0 µM,90.3% (active)
same,growth inhibition,[5]; at 100.0 µM,97% (active)
same,growth inhibition,[6]; at 1.2 µM,-4%
same,growth inhibition,[6]; at 3.7 µM,-5%
same,growth inhibition,[6]; [17],-12%
same,growth inhibition,[6]; at 11.0 µM,-3%
same,growth inhibition,[6]; at 33.0 µM,7%
same,growth inhibition,[6]; [18],84% (active)
same,growth inhibition,[6]; at 50.0 µM,53%
same,growth inhibition,[6]; at 100.0 µM,82% (active)
same,growth inhibition,[7]; at 1.2 µM,3%
same,growth inhibition,[7]; at 3.7 µM,6%
same,growth inhibition,[7]; at 11.0 µM,9%
same,growth inhibition,[7]; at 33.0 µM,30%
same,growth inhibition,[7]; at 100.0 µM,98% (active)
same,growth inhibition,[8]; [17],44%
same,growth inhibition,[8]; [18],94% (active)
same,growth inhibition,[8]; at 50.0 µM,82.1% (active)
same,growth inhibition,[9]; at 1.2 µM,-6%
same,growth inhibition,[9]; at 3.7 µM,-7%
same,growth inhibition,[9]; at 11.0 µM,-3%
same,growth inhibition,[9]; at 33.0 µM,-4%
same,growth inhibition,[9]; at 100.0 µM,97% (active)
same,growth inhibition,[10]; [17],14%
same,growth inhibition,[10]; [18],79% (active)
same,growth inhibition,[10]; at 50.0 µM,46%
same,growth inhibition,[11]; at 1.2 µM,2%
same,growth inhibition,[11]; at 3.7 µM,3%
same,growth inhibition,[11]; [17],34%
same,growth inhibition,[11]; at 11.0 µM,7%
same,growth inhibition,[11]; at 33.0 µM,19%
same,growth inhibition,[11]; [18],99% (active)
same,growth inhibition,[11]; at 50.0 µM,54.8%
same,growth inhibition,[11]; at 100.0 µM,94% (active)
same,growth inhibition,[12]; at 1.2 µM,-1%
same,growth inhibition,[12]; at 3.7 µM,1%
same,growth inhibition,[12]; at 11.0 µM,1%
same,growth inhibition,[12]; at 33.0 µM,15%
same,growth inhibition,[12]; at 100.0 µM,95% (active)
same,growth inhibition,[13]; at 1.2 µM,-4%
same,growth inhibition,[13]; at 3.7 µM,-1%
same,growth inhibition,[13]; at 11.0 µM,-3%
same,growth inhibition,[13]; at 33.0 µM,5%
same,growth inhibition,[13]; at 100.0 µM,96% (active)
same,growth inhibition,[14]; at 1.2 µM,-1%
same,growth inhibition,[14]; at 3.7 µM,-1%
same,growth inhibition,[14]; at 11.0 µM,3%
same,growth inhibition,[14]; at 33.0 µM,20%
same,growth inhibition,[14]; at 100.0 µM,97% (active)
same,growth inhibition,[15]; [17],55%
same,growth inhibition,[15]; [18],99% (active)
same,growth inhibition,[15]; at 50.0 µM,89.3% (active)
same,growth inhibition,[16]; at 1.2 µM,-2%
same,growth inhibition,[16]; at 3.7 µM,1%
same,growth inhibition,[16]; at 11.0 µM,3%
same,growth inhibition,[16]; at 33.0 µM,9%
same,growth inhibition,[16]; at 100.0 µM,97% (active)
CN1C(=O)c2ccc3ccccc3c2C1=O,growth inhibition,[1]; at 1.2 µM,7%
same,growth inhibition,[1]; at 3.7 µM,11%
same,growth inhibition,[1]; at 11.0 µM,35%
same,growth inhibition,[1]; at 33.0 µM,53%
same,growth inhibition,[1]; at 100.0 µM,68%
same,growth inhibition,[2]; at 1.2 µM,2%
same,growth inhibition,[2]; at 3.7 µM,3%
same,growth inhibition,[2]; at 11.0 µM,17%
same,growth inhibition,[2]; at 33.0 µM,25%
same,growth inhibition,[2]; at 100.0 µM,25%
same,growth inhibition,[3]; at 1.2 µM,8%
same,growth inhibition,[3]; at 3.7 µM,12%
same,growth inhibition,[3]; at 11.0 µM,42%
same,growth inhibition,[3]; at 33.0 µM,58%
same,growth inhibition,[3]; at 100.0 µM,52%
same,growth inhibition,[4]; at 1.2 µM,1%
same,growth inhibition,[4]; at 3.7 µM,1%
same,growth inhibition,[4]; at 11.0 µM,20%
same,growth inhibition,[4]; at 33.0 µM,18%
same,growth inhibition,[4]; at 100.0 µM,25%
same,growth inhibition,[5]; at 1.2 µM,12%
same,growth inhibition,[5]; at 3.7 µM,32%
same,growth inhibition,[5]; [17],4%
same,growth inhibition,[5]; at 11.0 µM,61%
same,growth inhibition,[5]; at 33.0 µM,63%
same,growth inhibition,[5]; [18],62%
same,growth inhibition,[5]; at 50.0 µM,84.5% (active)
same,growth inhibition,[5]; at 100.0 µM,70% (active)
same,growth inhibition,[6]; at 1.2 µM,-5%
same,growth inhibition,[6]; at 3.7 µM,0%
same,growth inhibition,[6]; [17],0%
same,growth inhibition,[6]; at 11.0 µM,0%
same,growth inhibition,[6]; at 33.0 µM,17%
same,growth inhibition,[6]; [18],29%
same,growth inhibition,[6]; at 50.0 µM,41.9%
same,growth inhibition,[6]; at 100.0 µM,26%
same,growth inhibition,[7]; at 1.2 µM,3%
same,growth inhibition,[7]; at 3.7 µM,8%
same,growth inhibition,[7]; at 11.0 µM,20%
same,growth inhibition,[7]; at 33.0 µM,32%
same,growth inhibition,[7]; at 100.0 µM,43%
same,growth inhibition,[8]; [17],27%
same,growth inhibition,[8]; [18],54%
same,growth inhibition,[8]; at 50.0 µM,43%
same,growth inhibition,[9]; at 1.2 µM,3%
same,growth inhibition,[9]; at 3.7 µM,6%
same,growth inhibition,[9]; at 11.0 µM,18%
same,growth inhibition,[9]; at 33.0 µM,21%
same,growth inhibition,[9]; at 100.0 µM,27%
same,growth inhibition,[10]; [17],-39%
same,growth inhibition,[10]; [18],6%
same,growth inhibition,[10]; at 50.0 µM,33.4%
same,growth inhibition,[11]; at 1.2 µM,6%
same,growth inhibition,[11]; at 3.7 µM,8%
same,growth inhibition,[11]; [17],4%
same,growth inhibition,[11]; at 11.0 µM,37%
same,growth inhibition,[11]; at 33.0 µM,35%
same,growth inhibition,[11]; [18],37%
same,growth inhibition,[11]; at 50.0 µM,48.8%
same,growth inhibition,[11]; at 100.0 µM,32%
